The list is not random: actives were taken first. Their share in the collection is about 1.8%.
PfHsp40 yeast – compounds rescuing yeast from Plasmodium falciparum HSP40 toxicity. S. cerevisiae expressing PfHsp40, growth rescue, ATP luminescence. growth rescue, % at 12.5 µM. 340,000 compounds, 0.68% hits. AID 504582; in the data active = growth rescue above about 28%, passing the limit was not always enough;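 note: yeast W303a lacking pdr1 and pdr3 grown in galactose medium; growth measured after three days at 30 °C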
Sa ugtP lethal – kills S. aureus RN4220 lacking UgtP; 330,000 compounds, 0.54% hits; growth inhibition, % (no concentration beside the values); S. aureus RN4220 ugtP deletion, OD600 growth, 16 h; AID 1259309; in the data active = growth inhibition above about 68%;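 note: plate controls were untreated wells for no effect and antibiotic for full effect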
Mtb hypoxia rep – reduces hypoxia-regulated biosensor signal in M. tuberculosis; M. tuberculosis hypoxia-regulated fluorescent reporter, fluorescence; fluorescence inhibition, % (no concentration beside the values); 300,000 compounds, 0.1% hits; AID 1159583; in the data active = fluorescence inhibition mostly above about 23%, no sharp cut-off; inactive = mostly below about 17%
VHR inh abs – inhibitors of human VHR1 phosphatase (DUSP3) | P51452 | recombinant VHR phosphatase, pNPP absorbance | inhibition, % at 13.3 µM | 290,000 compounds, 0.52% hits | AID 1654; in the data active = inhibition above about 50%
Target sequence (P51452 whole entry, looked up): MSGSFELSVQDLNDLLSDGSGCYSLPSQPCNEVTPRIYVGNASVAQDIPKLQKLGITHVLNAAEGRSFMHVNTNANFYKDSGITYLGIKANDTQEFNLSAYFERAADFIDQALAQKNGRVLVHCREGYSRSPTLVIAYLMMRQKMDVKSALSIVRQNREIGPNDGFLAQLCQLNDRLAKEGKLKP
RN4220 kill – kills Staphylococcus aureus RN4220; S. aureus RN4220 growth, OD600, 16 h; inhibition, % (no concentration beside the values); 330,000 compounds, 0.33% hits; AID 1259311; in the data active = inhibition above about 85%;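 note: plate controls were untreated cells for no effect and reference antibiotic for full effect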
SSB-PriA inh – K. pneumoniae PriA-SSBct interaction inhibition; AlphaScreen SSBct-PriA binding, biotinylated peptide; inhibition, % at 33 µM; 430,000 compounds, 0.6% hits; AID 1272365; in the data active = inhibition mostly above about 37%, no sharp cut-off; inactive = mostly below about 20%;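 note: plate controls were negative control peptide for no effect and reference peptide for full effect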
* hit, by the source's call; / = no result given.

SMILES	PfHsp40 yeast	Sa ugtP lethal	Mtb hypoxia rep	VHR inh abs	RN4220 kill	SSB-PriA inh
CSc1ccccc1NC(=O)C1C2CCC(C2)C1C(=O)O (configuration not stated)	0.2	2.8	7.9	52.2*	2.9	-17.9
Cn1nnc2cc(C(=O)N3CCN(c4ccccn4)CC3)ccc21	0.7	6.2	0.8	52.9*	4.7	-0.6
CCc1c(C)nc(-n2nc(C)cc2NC(=O)Cc2cccs2)[nH]c1=O	/	/	/	/	/	-7.0
CSc1nc(NC(C)C)c2cnn(CCNC(=O)c3c(F)cccc3Cl)c2n1	/	/	/	/	/	-4.0
CCOc1ccc(/C=N/NC(=O)CN2CCCCC2)cc1OCC	0.0	/	/	53.9*	/	/
Cc1cccc(C)c1OCC(=O)NN=Cc1cc2c(cc1[N+](=O)[O-])OCO2	/	-8.9	7.9	/	4.5	-0.6
Cn1cc(NC(=O)Nc2ccc(OC(F)(F)F)cc2)c2ccccc21	/	/	/	/	/	-1.0
CCCN1CCCc2cc(CCNC(=O)COc3ccccc3F)ccc21	/	/	/	/	/	83.0*
CCOC(=O)Cc1csc(NC(=O)c2ccc(N3CCCCC3)nn2)n1	/	/	/	/	/	-10.0
COc1cc(C(=O)Nc2ccc(Br)cc2C(=O)c2ccccc2)cc(OC)c1OC	81.4*	-7.0	4.7	9.7	-6.8	-13.0
Cc1ccc(CNC(=O)CN2C(=O)NC(C)(c3ccc(Cl)cc3)C2=O)cc1 (configuration not stated)	0.9	15.6	1.7	5.9	-2.4	0.5
Cc1ccc(C(=O)Nc2nc(-c3ccccn3)cs2)cc1S(=O)(=O)N1CCCCC1	/	/	/	/	/	64.5*
c1ccc(-c2cn(C[C@H]3CC[C@@H]([C@@H]4CC[C@H](Cn5cc(-c6ccccn6)nn5)O4)O3)nn2)nc1	-0.8	/	/	-2.8	/	100.8*
CC1(C(=O)OCC(=O)Nc2ccc3ccccc3c2)CC1(Cl)Cl (configuration not stated)	45.7*	2.3	3.6	2.0	5.5	-20.1
CCCCCC(=O)N/N=C(\C)c1ccc(NC(=O)c2ccco2)cc1	58.6*	/	/	13.9	/	/
Cc1cc(=O)[nH]c(O)c1C(=O)O	/	/	/	/	/	-7.0
C=CCn1c(C)cc(C(=O)COc2ccc(C)nc2[N+](=O)[O-])c1C	-1.0	3.7	6.0	11.0	9.8	28.3
Cn1nc(C(=O)N2CC(S(=O)(=O)Cc3ccco3)C2)ccc1=O	/	/	/	/	/	8.0
O=c1c2ccccc2nc(/C=C/c2ccc(O)c(O)c2)n1-c1ccccc1	-0.5	-20.1	-3.2	27.9	11.1	-4.7
CCCN1CCCc2cc(CCNC(=O)COCC)ccc21	/	/	/	/	/	51.0
CC(C)C1OC2c3cccc4cccc(c34)C2N1c1ccccc1 (configuration not stated)	-1.6	90.1*	0.5	-9.2	-3.1	-12.3
CC(=O)C(=Nc1ccccc1Cl)NNc1ccc(Cl)cc1	1.2	-17.0	-85.6	4.2	-9.8	49.9*
O=C(Cc1ccccc1)N(Cc1ccccn1)c1nc2c(F)cccc2s1	/	/	/	/	/	-7.0
CCn1cc(C(=O)O)c(=O)c2cc(F)c(N3CCN(C(=S)NC(=O)c4cc(OC)cc(OC)c4)CC3)cc21	0.7	99.0*	4.7	2.2	99.7*	5.2
O=C(NCCn1nc(-c2cccs2)ccc1=O)C1CCCN(c2ccc(-c3ccco3)nn2)C1 (configuration not stated)	/	/	/	/	/	7.0
SMILES	PfHsp40 yeast	Sa ugtP lethal	Mtb hypoxia rep	VHR inh abs	RN4220 kill	SSB-PriA inh
O=[N+]([O-])c1ccccc1S(=O)(=O)Nc1ccc(S(=O)(=O)Nc2nccs2)cc1	-1.1	94.9*	65.6*	19.6	-3.1	1.3
CC(=O)CCCN1C(=O)c2ccccc2C1=O	/	/	/	/	/	25.0
COc1ccc(-c2nc(C#N)c(N3CCN(c4ccccc4)CC3)o2)cc1	0.7	-10.1	-5.5	29.6	5.3	15.4
O=C(O)c1ccc(Nc2nc(-c3cccnc3)cs2)cc1	-0.7	24.6	9.3	53.0*	3.4	-7.6
C=C(C)CNC(=S)NNC(=O)CCn1c2ccc(Cl)cc2c2cc(Cl)ccc21	11.0	43.4	0.2	-12.5	92.6*	-4.7
CNC(C)c1cc(OC)ccc1OC (configuration not stated)	45.4*	7.0	6.7	39.1	4.3	-0.8
S=c1[nH]nc(-c2ccco2)n1-c1ccc(Br)cc1	42.7*	9.0	-9.8	/	1.6	5.4
COc1cccc(OCc2cc(C(=O)N3CCN(C)C(c4ccccc4)C3)no2)c1 (configuration not stated)	148.9*	4.7	13.5	34.1	0.0	2.0
COc1ccc(Nc2c(C(=O)N3CC(=O)Nc4ccccc43)cc([N+](=O)[O-])c(Nc3ccc(OC)cc3)c2[N+](=O)[O-])cc1	/	/	/	/	/	-23.0
O=C1CC(C(=O)O)SC(=NN=C2CCCCC2)N1 (configuration not stated)	/	/	/	/	/	10.0
CCN(CC)C(=S)SC1=C(Cl)CS(=O)(=O)C1	/	/	/	/	/	98.0*
Cn1cnc(S(=O)(=O)N2CCc3nc4ccccn4c(=O)c3C2)c1	/	/	/	/	/	-12.0
NC(=O)N/N=C1/CCCC1c1ccccn1 (configuration not stated)	/	/	/	/	/	67.0*
O=C(Oc1c(CN2CCOCC2)cc(Cl)c2cccnc12)c1ccccc1Br	-0.6	2.2	1.8	-9.2	5.5	5.5
CN(C)c1ccc(C=C2C=CC=C2)cc1	1.7	2.0	7.1	/	8.7	41.1*
CCN(CC(=O)Nc1cc(Cl)ccc1C)c1ncnc2sc(C)c(C)c12	33.0*	19.5	9.5	16.9	3.3	-12.3
O=C(CCn1cnc(-c2ccccc2)c1-c1ccccc1)N/N=C\c1ccco1	/	/	/	/	/	48.0*
CC1CCCCC1NC1=NCCCS1 (configuration not stated)	/	7.8	3.8	53.6*	0.6	/
CCCC(=O)NC(=S)Nc1ccc(S(=O)(=O)Nc2ccc(OCC)cc2)cc1	-0.2	87.6*	3.1	23.7	7.1	-7.3
O=C(NCC1CCCO1)C1CCCN(S(=O)(=O)c2ccc(Cl)cc2)C1 (configuration not stated)	-0.3	2.6	9.0	50.4*	3.2	-13.9
CCOc1ccc(/C=C2\SC(=S)N(NS(=O)(=O)c3ccc(C)cc3)C2=O)cc1OC	13.5	84.9	3.8	-2.5	85.7*	8.9
CCC1=NN(C(=O)c2ccccc2O)C(O)(c2ccccc2)C1 (configuration not stated)	82.6*	/	/	1.3	/	8.6
O=c1oc2ccccc2nc1/C=C(\O)c1ccccc1	/	-3.0	45.6*	2.5	4.7	-6.8
Cc1ccc(NC2CCCN(C(=O)CCn3nccc3C)C2)cc1C (configuration not stated)	-1.4	-3.1	-2.6	54.4*	-2.9	-6.5
O=C(NCc1cc(-c2cccs2)on1)C1c2ccccc2Oc2ccccc21	/	/	/	/	/	-4.0
Cc1ccc(-n2c(C)cc(/C=N/Nc3ccc([N+](=O)[O-])cn3)c2C)cc1	0.6	/	/	20.0	/	/
Cc1cc(C)c(OC2(c3ccccc3)OC(=O)c3ccccc32)c(C)c1 (configuration not stated)	-1.0	85.4*	16.4	29.7	-3.0	-21.1
COc1ccc(Nc2ccc(S(=O)(=O)N3CCCCC3)cc2[N+](=O)[O-])cc1Cl	9.5	4.1	5.5	-0.3	9.7	49.3*
CC(=O)c1ccc(C(=O)Nc2nc(-c3ccc4ccccc4c3)cs2)cc1	/	/	/	/	/	4.0
CCc1nnc(NS(=O)(=O)c2ccc(NC(=S)NC(=O)c3cccnc3)cc2)s1	0.5	17.6	14.6	25.1	11.0	-3.5

Screens deposited in PubChem BioAssay by several laboratories.
